The structures appear in SMILES notation. Inconclusive results are not listed. Active and inactive are the calls of the source. The call rests on the fitted dose curve; in most records, active means well fitted inhibition curve with a large enough effect; inconclusive means small, poorly fitted or top-dose-only effect; inactive means no such curve, though single readings can be large or run the other way.

Sequence of Peptidyl-prolyl cis-trans isomerase NIMA-interacting 1 (Homo sapiens) (Q13526 whole entry, looked up, the tested form may be a part): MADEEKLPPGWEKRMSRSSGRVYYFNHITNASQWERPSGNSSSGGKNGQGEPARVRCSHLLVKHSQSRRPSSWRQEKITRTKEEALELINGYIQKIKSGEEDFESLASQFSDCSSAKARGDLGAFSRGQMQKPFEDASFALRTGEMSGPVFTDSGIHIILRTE

For this experiment, the target named is Peptidyl-prolyl cis-trans isomerase NIMA-interacting 1 (Homo sapiens) (UniProt Q13526). Kind of experiment: qHTS Assay to Find Inhibitors of Pin1: Hit Validation using Tamra Binding. As to conditions: Pin1 Tamra-peptide displacement, fluorescence polarization, 10 min; series mostly up to 57.5 µM. The text has this:
The unique chemical properties of Pro allow for the adoption of two completely distinct amide bond conformations (cis and trans). Peptidyl-prolyl cis/trans isomerases (PPIases) are evolutionary conserved enzymes that catalyze cis/trans isomerization of peptidyl-prolyl peptide bonds. Distinct from all other PPIases such as cyclophilins and FK506-binding proteins (FKBPs), Pin1 binds a subset of phos.Ser/Thr-Pro-containing proteins using its protein-targeting WW domain and isomerizes only specific phos.Ser/Thr-Pro bonds, which cannot be effectively catalyzed by other known PPIases. Pin1-catalyzed conformational regulation can control a spectrum of activities of many key regulators in diverse cellular processes such as cell growth, genotoxic and other stress responses, immune response, germ cell development, neuronal differentiation and survival. Pin1 has emerged as a novel molecular timer that modulates its multiple targets at various steps of a given cellular process to synergistically control the amplitude and duration of a cellular response or process. Importantly, Pin1 is tightly regulated by multiple levels and its deregulation has an important role in a growing number of pathological conditions, including cancer, Alzheimer's disease, aging, asthma and microbial infection, providing a potentially new therapeutic option. The goal of this screen is to find small-molecule inhibitors of Pin1 using a fluorescence polarization competition assay.In the primary screen, a HiFluor-488-labeled peptide binds to the active site of Pin1 and can be displaced by compounds. Compounds were screened as a concentration-titration series that ranged from 57 uM to 0.7 nM. To validate the hits using a different read-out, this Tamra binding assays was used against all the hits identified from the primary screen. NIH Molecular Libraries Probe Production Network [MLPCN] NIH Chemical Genomics Center [NCGC] MLPCN Grant: R03 DA031663 PI Name: Dr. Kun Ping Lu, Beth Israel Deaconess Medical Center
Briefly, 2 uL of Pin1 (all columns but column 3, which just receives buffer and serves as negative control) are dispensed into Greiner black solid bottom 1536-well assay plates. Compounds are then transferred via Kalypsys pin tool equipped with 1536-pin array (10 nl slotted pins, V&P Scientific, San Diego, CA). Following addition of compound, 2 uL of Tamra-probe in buffer (all columns) is added to initiate the binding reaction. The plates are then incubated at room temperature for 10 minutes. Finally, plates are transferred to a ViewLux high-throughput CCD imager (PerkinElmer), wherein end-point measurements of fluorescence polarization are acquired. All reagents are diluted in an assay buffer consisting of 10 mM Hepes, 10 mM NaCl, 1 mM DTT, 1% glycerol and 0.01% Tween-20.
Background: qHTS replaces the single test concentration by a dilution series.
Regarding `O=S(=O)(Nc1cc(Sc2ncn[nH]2)c(O)c2ccccc12)c1ccccc1`, the Potency result is “inactive”. Consider `O=S(=O)(O)c1cc(O)c2cc(Nc3ccccc3)ccc2c1`, for which the Potency is 12 µM (active).

Take `COc1ccccc1Nc1ccc2c(O)cc(S(=O)(=O)O)cc2c1`: the Potency is 7.57 µM (active). With `Nc1ccc2cccc(O)c2c1` the figure was 26.9 µM (active); with `Cc1ccc2nc(-c3ccc(N=Nc4cc(S(=O)(=O)O)c5ccccc5c4O)cc3)sc2c1S(=O)(=O)O`, “inactive”; with `O=S(=O)(O)c1ccc(O)c2cc(Nc3ccccc3)ccc12`, 3.01 µM (active). As for `CC(=O)Nc1ccc(Nc2c3c4c(cccc4n(C)c2=O)C(=O)c2ccccc2-3)cc1`, the entry is “inactive”; as for `CCCCCC(=O)Nc1cc(S(=O)(=O)O)cc2cc(S(=O)(=O)O)cc(O)c12`, 2.39 µM (active); as for `COc1ccc(S(=O)(=O)Nc2cc(Sc3ncn[nH]3)c(O)c3ccccc23)cc1`, “inactive”.

(Values after PubChem BioAssay AID624312 (National Center for Advancing Translational Sciences (NCATS), 2012).)
